15 sequences from publication PMC11006913 can be followed below.

Holding throughout (experiment): PBM; 200 nM protein, PBS
Conditions in all cases: dsDNA, one strand shown

In one assay the target is T1, VENTX (Homo sapiens, UniProt O95231 78-163, R121Q).
T1 sequence: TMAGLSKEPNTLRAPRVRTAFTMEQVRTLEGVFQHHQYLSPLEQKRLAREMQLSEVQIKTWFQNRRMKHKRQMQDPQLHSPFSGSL

For assay [1], the target named is T2, NKX2-4 (Homo sapiens, UniProt Q9H2Z4 175-261, P217L).
T2 sequence: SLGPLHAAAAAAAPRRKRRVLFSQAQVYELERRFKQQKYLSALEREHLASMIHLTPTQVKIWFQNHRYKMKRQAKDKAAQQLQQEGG

The target in assay [2] is T3, NKX2-4 (Homo sapiens, UniProt Q9H2Z4 175-261, T231S).
T3 sequence: T2 sequence with L43P, T57S

For assay [3], the target named is T4, NKX2-4 (Homo sapiens, UniProt Q9H2Z4 175-261).
T4 sequence: T2 sequence with L43P

Assay [4] addresses T5, NKX2-4 (Homo sapiens, UniProt Q9H2Z4 175-261, R246Q).
T5 sequence: T2 sequence with L43P, R72Q

Assay [5] addresses VAX1 (Homo sapiens, UniProt Q5SQQ9 86-172).
The target of assay [6] is VAX1 (Homo sapiens, UniProt Q5SQQ9 86-172, T142I).
Chain of VAX1 (Homo sapiens, UniProt Q5SQQ9 86-172, T142I) (Q5SQQ9 86-172 T142I): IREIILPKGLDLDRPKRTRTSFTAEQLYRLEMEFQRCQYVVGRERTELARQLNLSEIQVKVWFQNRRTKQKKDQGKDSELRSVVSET
In assay [7] the target is VAX1 (Homo sapiens, UniProt Q5SQQ9 86-172, K157R).
Chain of VAX1 (Homo sapiens, UniProt Q5SQQ9 86-172, K157R) (Q5SQQ9 86-172 K157R): as the sequence (Q5SQQ9 86-172 T142I) above, with I57T, K72R counted along it
For assay [8], the target named is NKX3-2 (Homo sapiens, UniProt P78367 192-278, P234S).
Chain of NKX3-2 (Homo sapiens, UniProt P78367 192-278, P234S) (P78367 192-278 P234S): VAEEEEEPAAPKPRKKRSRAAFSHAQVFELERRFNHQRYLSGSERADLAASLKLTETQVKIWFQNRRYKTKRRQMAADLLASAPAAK
Assay [9] has as its target NKX3-2 (Homo sapiens, UniProt P78367 192-278).
The next assay deals with HOXC10 (Homo sapiens, UniProt Q9NYD6 254-340).
Chain of HOXC10 (Q9NYD6 254-340): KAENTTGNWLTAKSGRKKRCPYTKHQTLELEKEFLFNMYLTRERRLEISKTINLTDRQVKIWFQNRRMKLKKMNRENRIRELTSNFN
In assay [10] the target is ALX4 (Homo sapiens, UniProt Q9H161 200-286).
Chain of ALX4 (Homo sapiens, UniProt Q9H161 200-286) (Q9H161 200-286): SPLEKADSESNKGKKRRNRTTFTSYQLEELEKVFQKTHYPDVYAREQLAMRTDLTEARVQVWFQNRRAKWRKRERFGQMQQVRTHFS
For assay [11], the target named is ALX4 (Homo sapiens, UniProt Q9H161 200-286, Q225E).
Chain of ALX4 (Homo sapiens, UniProt Q9H161 200-286, Q225E) (Q9H161 200-286 Q225E): as the sequence (Q9H161 200-286) above, with Q26E counted along it
Assay [12] addresses T6, NKX2-6 (Homo sapiens, UniProt A6NCS4 118-204).
T6 sequence: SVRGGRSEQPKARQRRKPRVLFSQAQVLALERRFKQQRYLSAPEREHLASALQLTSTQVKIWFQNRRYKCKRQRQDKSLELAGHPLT

The target in assay [13] is T7, NKX2-6 (Homo sapiens, UniProt A6NCS4 118-204, F151L).
T7 sequence: T6 sequence with F34L

Substitutions are numbered along the chain they refer to.

Chain of VAX1 (Homo sapiens, UniProt Q5SQQ9 86-172) (Q5SQQ9 86-172): as the sequence (Q5SQQ9 86-172 T142I) above, with I57T counted along it
Chain of NKX3-2 (Homo sapiens, UniProt P78367 192-278) (P78367 192-278): as the sequence (P78367 192-278 P234S) above, with S43P counted along it

Consider TAATGTGA, for which, in the assay with VENTX, the binding signal is 10.5 upbm affinity estimate (log intensity, higher = more binding, comparable within an allelic series).
As to AAAGAGGC, the binding signal with NKX2-4 [1] was 11.7 upbm affinity estimate (log intensity, higher = more binding, comparable within an allelic series); in the assay with NKX2-4 [2], 11.9 upbm affinity estimate (log intensity, higher = more binding, comparable within an allelic series); with NKX2-4 [3] it was 11.6 upbm affinity estimate (log intensity, higher = more binding, comparable within an allelic series); in the assay with NKX2-4 [4], 11.9 upbm affinity estimate (log intensity, higher = more binding, comparable within an allelic series).
With ACGAGTAT, the binding signal is 11.5 upbm affinity estimate (log intensity, higher = more binding, comparable within an allelic series) in the assay with NKX2-4 [1]; 11.7 upbm affinity estimate (log intensity, higher = more binding, comparable within an allelic series) with NKX2-4 [2]; 11.4 upbm affinity estimate (log intensity, higher = more binding, comparable within an allelic series) with NKX2-4 [3]; 11.6 upbm affinity estimate (log intensity, higher = more binding, comparable within an allelic series) in the assay with NKX2-4 [4].
Turning to CGGTCGAC, the binding signal was 9.4 upbm affinity estimate (log intensity, higher = more binding, comparable within an allelic series) in the assay with NKX2-4 [1]; 9.24 upbm affinity estimate (log intensity, higher = more binding, comparable within an allelic series) with NKX2-4 [2]; 9.3 upbm affinity estimate (log intensity, higher = more binding, comparable within an allelic series) with NKX2-4 [3]; 9.39 upbm affinity estimate (log intensity, higher = more binding, comparable within an allelic series) in the assay with NKX2-4 [4]; 7.17 upbm affinity estimate (log intensity, higher = more binding, comparable within an allelic series) in the assay with VAX1 [5]; 7.28 upbm affinity estimate (log intensity, higher = more binding, comparable within an allelic series) with VAX1 [6]. For the same sequence, in the assay with VAX1 [7], the binding signal was 7.34 upbm affinity estimate (log intensity, higher = more binding, comparable within an allelic series).
With ATCCCTCC, the binding signal is 9.86 upbm affinity estimate (log intensity, higher = more binding, comparable within an allelic series) with NKX2-4 [1]; 9.87 upbm affinity estimate (log intensity, higher = more binding, comparable within an allelic series) in the assay with NKX2-4 [2]; 9.86 upbm affinity estimate (log intensity, higher = more binding, comparable within an allelic series) in the assay with NKX2-4 [3]; 9.77 upbm affinity estimate (log intensity, higher = more binding, comparable within an allelic series) in the assay with NKX2-4 [4].
Regarding AAAGCACT, the binding signal in the assay with NKX2-4 [1] was 11.7 upbm affinity estimate (log intensity, higher = more binding, comparable within an allelic series); with NKX2-4 [2], 11.9 upbm affinity estimate (log intensity, higher = more binding, comparable within an allelic series); in the assay with NKX2-4 [3], 11.6 upbm affinity estimate (log intensity, higher = more binding, comparable within an allelic series); in the assay with NKX2-4 [4] it was 11.9 upbm affinity estimate (log intensity, higher = more binding, comparable within an allelic series).
As to ATCCGGTG, the binding signal is 9.47 upbm affinity estimate (log intensity, higher = more binding, comparable within an allelic series) with NKX2-4 [1]; 9.42 upbm affinity estimate (log intensity, higher = more binding, comparable within an allelic series) with NKX2-4 [2]; 9.41 upbm affinity estimate (log intensity, higher = more binding, comparable within an allelic series) with NKX2-4 [3]; 9.45 upbm affinity estimate (log intensity, higher = more binding, comparable within an allelic series) with NKX2-4 [4].
Take CCCGGCAG: the binding signal was 9.62 upbm affinity estimate (log intensity, higher = more binding, comparable within an allelic series) with NKX2-4 [1]; 9.52 upbm affinity estimate (log intensity, higher = more binding, comparable within an allelic series) with NKX2-4 [2]; 9.63 upbm affinity estimate (log intensity, higher = more binding, comparable within an allelic series) with NKX2-4 [3]; 9.61 upbm affinity estimate (log intensity, higher = more binding, comparable within an allelic series) with NKX2-4 [4]; 7.23 upbm affinity estimate (log intensity, higher = more binding, comparable within an allelic series) in the assay with VAX1 [5]; 7.18 upbm affinity estimate (log intensity, higher = more binding, comparable within an allelic series) in the assay with VAX1 [6]. Also, the binding signal in the assay with VAX1 [7] was 7.28 upbm affinity estimate (log intensity, higher = more binding, comparable within an allelic series).
Take AGGCGGGC: the binding signal with NKX2-4 [1] is 9.12 upbm affinity estimate (log intensity, higher = more binding, comparable within an allelic series); with NKX2-4 [2], 8.97 upbm affinity estimate (log intensity, higher = more binding, comparable within an allelic series); with NKX2-4 [3], 9.16 upbm affinity estimate (log intensity, higher = more binding, comparable within an allelic series); in the assay with NKX2-4 [4], 9.08 upbm affinity estimate (log intensity, higher = more binding, comparable within an allelic series).
For the sequence CAAGAGGA, the binding signal with NKX2-4 [1] was 12 upbm affinity estimate (log intensity, higher = more binding, comparable within an allelic series); with NKX2-4 [2], 12.3 upbm affinity estimate (log intensity, higher = more binding, comparable within an allelic series); with NKX2-4 [3], 12 upbm affinity estimate (log intensity, higher = more binding, comparable within an allelic series); with NKX2-4 [4], 12.4 upbm affinity estimate (log intensity, higher = more binding, comparable within an allelic series).
For CACTCAAA, the binding signal with NKX2-4 [1] was 12.4 upbm affinity estimate (log intensity, higher = more binding, comparable within an allelic series); with NKX3-2 [8] it was 12.3 upbm affinity estimate (log intensity, higher = more binding, comparable within an allelic series); with NKX3-2 [9] it was 12.3 upbm affinity estimate (log intensity, higher = more binding, comparable within an allelic series).
For the sequence GCCATTAA, in the assay with HOXC10, the binding signal was 12.3 upbm affinity estimate (log intensity, higher = more binding, comparable within an allelic series).
Same read-out and setting: next, GCTTGGCC: 10.1 upbm affinity estimate (log intensity, higher = more binding, comparable within an allelic series).
For the sequence CACGGGGG, the binding signal in the assay with ALX4 [10] is 7.67 upbm affinity estimate (log intensity, higher = more binding, comparable within an allelic series); with ALX4 [11] it was 7.96 upbm affinity estimate (log intensity, higher = more binding, comparable within an allelic series).
Turning to CGGAGGGA, the binding signal is 7.87 upbm affinity estimate (log intensity, higher = more binding, comparable within an allelic series) with ALX4 [10]; 8.03 upbm affinity estimate (log intensity, higher = more binding, comparable within an allelic series) with ALX4 [11]; 9.02 upbm affinity estimate (log intensity, higher = more binding, comparable within an allelic series) with NKX2-6 [12]; 9.3 upbm affinity estimate (log intensity, higher = more binding, comparable within an allelic series) with NKX2-6 [13].
